Measured values as given in PubChem BioAssay (Tox21).
Results filed as inconclusive are left out. Calls of active or inactive are those of the source. Unless noted, calls follow the shape of the full dose curve.

Tests used:
[1] = Nuclear factor erythroid 2-related factor 2/antioxidant responsive element (Nrf2/ARE) small molecule agonists: qHTS cell viability counter screen in human keratinocytes (AID 1919968; active = well fitted curve in the direction sought with a large enough effect in the repeat runs; an effect the other way counts as inactive or inconclusive; also: nearly all actives have a fitted effect of over 55% in size; also: potency is read from the fitted curve at half-maximal effect)
Procedure, shortened: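 Fluorescence read-out from CellTiter-Fluor after 1 h at 37 C. Wells held HaCaT-derived ARE-luciferase reporter cells (1,500/well) treated 23 h with DMSO-dissolved compounds. Run in the same wells as the luciferase agonist read.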

[2] = Nuclear factor erythroid 2-related factor 2/antioxidant responsive element (Nrf2/ARE) small molecule agonists: luciferase reporter gene qHTS assay in human keratinocytes (AID 1919969); also: nearly all actives have a fitted effect of over 35% in size; also: potency is read from the fitted curve at half-maximal effect
[3] = biological target: Gonadotropin-releasing hormone receptor (Homo sapiens) (UniProt P30968); experiment: Human gonadotropin-releasing hormone receptor (GnRHR) small molecule agonists, calcium flux assay in GnRHR-HEK293 cells (AID 1920063); also: nearly all actives have a fitted effect of over 35% in size
Sequence of Gonadotropin-releasing hormone receptor (Homo sapiens) (P30968 whole entry, looked up): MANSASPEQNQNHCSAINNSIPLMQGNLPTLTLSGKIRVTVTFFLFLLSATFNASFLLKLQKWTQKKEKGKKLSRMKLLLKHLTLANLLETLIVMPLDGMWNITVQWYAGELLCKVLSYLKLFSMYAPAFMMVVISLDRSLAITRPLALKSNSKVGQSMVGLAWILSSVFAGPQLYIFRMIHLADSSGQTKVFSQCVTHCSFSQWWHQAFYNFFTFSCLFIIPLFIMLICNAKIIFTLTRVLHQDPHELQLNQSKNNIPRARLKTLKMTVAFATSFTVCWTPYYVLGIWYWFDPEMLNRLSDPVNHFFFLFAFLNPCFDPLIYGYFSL
Procedure, shortened: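 Calcium-dye fluorescence, Ex/Em=480/540, recorded every 1 sec over 3 min after compound addition to GnRHR-HEK293 cells. Cells had been seeded 18 hours earlier and dye-loaded for 1 hour at 37 C. Fifteen concentrations, triplicates.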

[4] = biological target: KiSS-1 receptor (Homo sapiens) (UniProt Q969F8); experiment: Human kisspeptin (KISS1R) small molecule agonists, calcium flux assay in KISS1R-HEK293 cells (AID 1920064; active = well fitted curve in the direction sought with a large enough effect in the repeat runs; an effect the other way counts as inactive or inconclusive)
Sequence of KiSS-1 receptor (Homo sapiens) (Q969F8 whole entry, looked up): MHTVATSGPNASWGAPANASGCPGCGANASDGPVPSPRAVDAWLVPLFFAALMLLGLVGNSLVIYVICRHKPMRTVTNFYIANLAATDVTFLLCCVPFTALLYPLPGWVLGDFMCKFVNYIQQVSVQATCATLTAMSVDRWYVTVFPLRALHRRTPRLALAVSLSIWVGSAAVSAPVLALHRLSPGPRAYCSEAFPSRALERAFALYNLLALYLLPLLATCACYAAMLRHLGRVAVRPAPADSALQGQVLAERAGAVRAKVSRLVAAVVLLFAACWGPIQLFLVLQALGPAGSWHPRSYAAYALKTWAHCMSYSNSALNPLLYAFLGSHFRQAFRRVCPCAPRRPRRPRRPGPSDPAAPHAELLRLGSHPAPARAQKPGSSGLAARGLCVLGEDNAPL
Procedure, shortened: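 Calcium flux read-out: kinetic fluorescence at Ex/Em=480/540, 1 s intervals over 3 min, after pin-tool compound addition to dye-loaded KISS1R-HEK293 cells. Fifteen concentrations, triplicates.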

[5] = p53 small molecule agonists, cell-based qHTS assay with rat liver microsomes (AID 1963578)
Procedure, shortened: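 Each plate received p53RE-bla cells, then compound, then rat liver microsomes and NADPH (both 0.5 mg/mL final). Plates were held 16 h at 37 C, and beta-lactamase activity was detected with LiveBLAzer over 2 h.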

[6] = p53 small molecule agonists, cell-based qHTS assay with rat liver microsomes: qHTS cell viability counter screen (AID 1963580); also: nearly all actives have a fitted effect of over 45% in size
Procedure, shortened: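 After the beta-lactamase ratio was read, CellTiter-Glo was added to the same wells and luminescence measured at 30 min; cells had been treated 16 h at 37 C with compounds, rat liver microsomes and NADPH (0.5 mg/mL final each).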

[7] = p53 small molecule agonists, cell-based qHTS assay: qHTS cell viability counter screen (AID 1963581); also: nearly all actives have a fitted effect of over 45% in size
Procedure, shortened: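 Cytotoxicity read-out: ATP-based luminescence (CellTiter-Glo, 30 min RT) measured in the same wells as the p53 reporter assay, HCT-116 p53RE-bla cells, 16 h compound exposure at 37 C.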

[8] = biological target: 5-hydroxytryptamine receptor 2A (Homo sapiens) (UniProt P28223); experiment: 5-hydroxytryptamine receptor 2A (HTR2A) small molecule antagonists, cell-based qHTS assay (AID 1963586); also: nearly all actives have a fitted effect of over 45% in size; also: potency is read from the fitted curve at half-maximal effect
Sequence of 5-hydroxytryptamine receptor 2A (Homo sapiens) (P28223 whole entry, looked up): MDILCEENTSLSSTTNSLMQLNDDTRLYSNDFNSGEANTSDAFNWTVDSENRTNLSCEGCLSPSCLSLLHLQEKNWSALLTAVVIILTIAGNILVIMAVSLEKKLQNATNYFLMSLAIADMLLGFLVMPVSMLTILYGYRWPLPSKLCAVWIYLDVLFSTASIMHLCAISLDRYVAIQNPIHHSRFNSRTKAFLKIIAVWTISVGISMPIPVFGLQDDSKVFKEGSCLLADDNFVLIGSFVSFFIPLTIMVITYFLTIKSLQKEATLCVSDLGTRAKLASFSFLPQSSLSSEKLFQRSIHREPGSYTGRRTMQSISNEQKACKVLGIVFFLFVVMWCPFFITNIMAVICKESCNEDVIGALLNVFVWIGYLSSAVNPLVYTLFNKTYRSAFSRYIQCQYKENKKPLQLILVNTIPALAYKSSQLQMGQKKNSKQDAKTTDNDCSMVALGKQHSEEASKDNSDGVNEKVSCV
Procedure, shortened: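 CHO cells stably expressing human HTR2A were plated for 18 h at 37 C, then loaded with calcium dye for 1 h. Compounds were preincubated 5 min at room temperature before DOI (4 nM solution) was added. Kinetic fluorescence was read for 3 min.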

[9] = biological target: 5-hydroxytryptamine receptor 2A (Homo sapiens) (UniProt P28223); experiment: 5-hydroxytryptamine receptor 2A (HTR2A) small molecule agonists, cell-based qHTS assay (AID 1963587); also: nearly all actives have a fitted effect of over 30% in size
Procedure, shortened: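 CHO cells stably expressing human HTR2A, plated 18 h, loaded with calcium dye 1 h at 37 C. Agonist mode: compounds added and intracellular calcium fluorescence recorded kinetically for 2 min at 1 sec intervals.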

[10] = biological target: Muscarinic acetylcholine receptor M1 (Homo sapiens) (UniProt P11229); experiment: Cholinergic receptor muscarinic 1 (CHRM1) small molecule antagonists, cell-based qHTS assay (AID 1963588); also: nearly all actives have a fitted effect of over 40% in size
Sequence of Muscarinic acetylcholine receptor M1 (Homo sapiens) (P11229 whole entry, looked up): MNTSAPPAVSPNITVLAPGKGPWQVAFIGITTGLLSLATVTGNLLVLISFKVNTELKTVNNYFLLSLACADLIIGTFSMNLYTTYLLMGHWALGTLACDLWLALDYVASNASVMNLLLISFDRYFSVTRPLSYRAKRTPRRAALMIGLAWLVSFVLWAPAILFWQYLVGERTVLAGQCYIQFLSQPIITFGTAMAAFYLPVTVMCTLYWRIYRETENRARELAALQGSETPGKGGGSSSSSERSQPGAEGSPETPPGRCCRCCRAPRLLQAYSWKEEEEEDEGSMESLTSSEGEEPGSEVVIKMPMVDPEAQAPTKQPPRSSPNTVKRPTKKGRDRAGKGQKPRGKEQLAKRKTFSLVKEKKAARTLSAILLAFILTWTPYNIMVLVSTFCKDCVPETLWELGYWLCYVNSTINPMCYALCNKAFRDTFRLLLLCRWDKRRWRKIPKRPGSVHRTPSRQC
Procedure, shortened: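 Compounds were tested at 15 concentrations in three independent runs. Dye-loaded CHRM1-CHO cells were exposed 5 min at room temperature before stimulation by acetylcholine added at 50nM. Intracellular calcium was read kinetically on FDSS for 3 min.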

[11] = biological target: Muscarinic acetylcholine receptor M1 (Homo sapiens) (UniProt P11229); experiment: Cholinergic receptor muscarinic 1 (CHRM1) small molecule agonists, cell-based qHTS assay (AID 1963589); also: nearly all actives have a fitted effect of over 35% in size
Procedure, shortened: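 Calcium flux read-out: kinetic fluorescence at 1 sec intervals after pin-tool compound addition to dye-loaded CHRM1-CHO cells (human M1). Agonist mode; 15 concentrations tested in triplicate independent runs.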

[12] = cAMP Responsive Elements (CRE) small molecule antagonists, cell-based qHTS assay (AID 1963591; active = well fitted inhibition curve with a large enough effect in the signal ratio in the repeat runs, not every such curve was filed as active; the % refers to the signal ratio)
Procedure, shortened: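 HEK293T CRE-bla; 18 h preincubation; compound pin-transfer; NKH477 0.25 uM final, 3 h, 37 C; LiveBLAzer FRET substrate 2 h RT.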

[13] = biological target: D(2) dopamine receptor (Homo sapiens) (UniProt P14416); experiment: Dopamine D2 receptor (DRD2) small molecule agonists, cell-based qHTS assay (AID 1963594); also: nearly all actives have a fitted effect of over 35% in size
Sequence of D(2) dopamine receptor (Homo sapiens) (P14416 whole entry, looked up): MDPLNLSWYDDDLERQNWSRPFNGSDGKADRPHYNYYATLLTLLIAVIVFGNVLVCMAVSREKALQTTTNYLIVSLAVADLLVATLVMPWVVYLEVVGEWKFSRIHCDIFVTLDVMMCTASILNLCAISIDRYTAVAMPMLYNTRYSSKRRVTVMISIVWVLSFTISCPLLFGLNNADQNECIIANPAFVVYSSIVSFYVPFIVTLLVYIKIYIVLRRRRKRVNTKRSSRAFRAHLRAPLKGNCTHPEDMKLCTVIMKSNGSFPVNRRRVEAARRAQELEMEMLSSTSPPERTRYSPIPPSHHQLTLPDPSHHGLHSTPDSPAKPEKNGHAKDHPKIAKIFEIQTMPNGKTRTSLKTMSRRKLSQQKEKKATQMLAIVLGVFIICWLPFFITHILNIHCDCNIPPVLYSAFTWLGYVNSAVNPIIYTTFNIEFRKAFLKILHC
Procedure, shortened: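 HEK293 cells stably expressing human DRD2, pre-treated with PDE inhibitor Ro20-1724 (0.1 mM final) and compound 10 min at room temperature, then stimulated with NKH477 (200nM […]) for 30 min. cAMP read by HTRF (665/620 nm).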

[14] = biological target: D(2) dopamine receptor (Homo sapiens) (UniProt P14416); experiment: Dopamine D2 receptor (DRD2) small molecule antagonists, cell-based qHTS assay (AID 1963595; active = well fitted inhibition curve with a large enough effect in the signal ratio in the repeat runs, with a control signal flat; the % refers to the signal ratio)
Procedure, shortened: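 Stable D2 receptor HEK293 line, 24 h after seeding. Compound preincubated 10 min, then quinpirole (12 nM) with forskolin analogue NKH477 (200 nM), 30 min, room temperature. Detection by time-resolved FRET of cAMP.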

[15] = p53 small molecule agonists, cell-based qHTS assay with human liver microsomes: qHTS cell viability counter screen (AID 1963579); also: nearly all actives have a fitted effect of over 45% in size
Procedure, shortened: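 Tox21 library compounds, delivered from DMSO stocks, were tested on p53RE-bla cells together with 0.5 mg/mL human liver microsomes and 0.5 mg/mL NADPH (final) over 16 h at 37 C; CellTiter-Glo luminescence served as the cytotoxicity measure.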

[16] = p53 small molecule agonists, cell-based qHTS assay (AID 1963582; active = well fitted activation curve with a large enough effect in the signal ratio in the repeat runs, not every such curve was filed as active; the % refers to the signal ratio)
Procedure, shortened: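 Fluorescence intensity read-out of a beta-lactamase reporter under a p53 response element. Cells were exposed to DMSO-dissolved compounds for 16 h at 37 C, then developed with FRET substrate for 2 h at RT.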

[17] = biological target: Beta-2 adrenergic receptor (Homo sapiens) (UniProt P07550); experiment: Adrenergic beta2 receptor (ADRB2) small molecule antagonists, cell-based qHTS assay (AID 1963592); also: series mostly up to about 92 µM; nearly all actives have a fitted effect of over 50% in size
Sequence of Beta-2 adrenergic receptor (Homo sapiens) (P07550 whole entry, looked up): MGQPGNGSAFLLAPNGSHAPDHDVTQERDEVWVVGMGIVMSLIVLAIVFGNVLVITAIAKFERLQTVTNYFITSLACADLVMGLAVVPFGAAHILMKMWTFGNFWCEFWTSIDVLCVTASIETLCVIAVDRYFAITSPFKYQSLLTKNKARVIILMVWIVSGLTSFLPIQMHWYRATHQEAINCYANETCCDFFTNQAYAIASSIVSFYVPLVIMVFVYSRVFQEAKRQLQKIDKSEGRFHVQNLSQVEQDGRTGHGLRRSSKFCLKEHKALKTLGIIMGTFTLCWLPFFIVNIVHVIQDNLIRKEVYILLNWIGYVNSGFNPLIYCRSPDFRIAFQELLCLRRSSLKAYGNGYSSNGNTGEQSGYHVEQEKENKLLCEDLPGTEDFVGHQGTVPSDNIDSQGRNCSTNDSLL
Procedure, shortened: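 Assay format: CHO-ADRB2 cells, 18-20hr seeding at 37C/5% CO2, then compound plus 1nM isoproterenol agonist mix for 0.5hr RT. Homogeneous time-resolved fluorescence cAMP detection after 1hr, expressed as 665/615 nm ratio.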

[18] = cAMP Responsive Elements (CRE) small molecule agonists, cell-based qHTS assay (AID 1963590)
Procedure, shortened: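 Beta-lactamase reporter readout: LiveBLAzer B/G FRET substrate, 2 h at room temperature, added after 3 h compound treatment of CRE-bla HEK 293T cells at 37 C/5% CO2.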

[19] = biological target: Beta-2 adrenergic receptor (Homo sapiens) (UniProt P07550); experiment: Adrenergic beta2 receptor (ADRB2) small molecule agonists, cell-based qHTS assay (AID 1963593);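 also: CHO cells stably overexpressing human ADRB2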
Procedure, shortened: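 CHO cells stably over-expressing ADRB2 were plated overnight at 37C, then dosed with compounds plus a stimulation mix containing 100uM IBMX and 25uM Ro-20-1724 for 0.5hr at room temperature. cAMP was measured by HTRF competition, 1hr.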
% is scaled to controls: 0 for no effect and ±100 for the full control effect.

O=[N+]([O-])c1ccc(O)cc1C(F)(F)F
inactive: Potency [3] | Potency [4] | Potency [5] | Potency [6] | Potency [7] | Potency [8] | Potency [9] | Potency [10] | Potency [11] | Potency [12] | Potency [13] | Potency [14]
active: Potency [1] 30.6 µM | Potency [2] 68.6 µM

CN1CCN(C(=O)C2CCCCC2)CC1
inactive: Potency [1] | Potency [2] | Potency [3] | Potency [4] | Potency [5] | Potency [15] | Potency [6] | Potency [7] | Potency [16] | Potency [8] | Potency [9] | Potency [10] | Potency [11] | Potency [12] | Potency [17] | Potency [13] | Potency [14]

Nc1ccccc1Nc1ccccc1
active: Potency [1] 48.7 µM | Potency [2] 21.8 µM
inactive: Potency [3] | Potency [4] | Potency [15] | Potency [6] | Potency [8] | Potency [9] | Potency [10] | Potency [11] | Potency [12] | Potency [13] | Potency [14]

O=C(O)c1nc(Cl)c(Cl)c(Cl)c1Cl
active: Potency [2] 30.6 µM
inactive: Potency [1] | Potency [3] | Potency [4] | Potency [15] | Potency [6] | Potency [7] | Potency [8] | Potency [9] | Potency [11] | Potency [17] | Potency [13] | Potency [14]

CCCCCCCCCCCCCCCCN(C)C
inactive: activity change, negative = cytotoxicity [1] 3.36% [at 8.39 µM] | activity, positive = activation [2] -0.511% [at 8.39 µM] | activity change [3] -0.722% [at 5.22 µM, active compounds read high] | activation [4] 5.47% [at 6.97 µM] | activation [5] -0.0918% [at 5.99 µM] | activity change, negative = cytotoxicity [15] -6.23% [at 5.99 µM] | activity change, negative = cytotoxicity [6] 1.34% [at 5.99 µM] | activity change, negative = cytotoxicity [7] 8.26% [at 5.99 µM] | activation [16] 9.5% [at 5.99 µM] | activity, negative = inhibition [8] -3.75% [at 5.62 µM] | activation [9] 3.51% [at 7.02 µM] | activity, negative = inhibition [10] 5.3% [at 5.58 µM] | activation [11] 0.295% [at 6.97 µM] | activation [18] -1.13% [at 8.39 µM] | activity change, negative = inhibition [12] 1.36% [at 8.39 µM] | activity change, negative = inhibition [17] -8.88% [at 8.39 µM] | activation [13] -3.52% [at 8.39 µM] | activity change, negative = inhibition [14] -3.89% [at 8.38 µM]

FB(F)F
inactive: Potency [1] | Potency [2] | Potency [3] | Potency [4] | Potency [6] | Potency [7] | Potency [8] | Potency [9] | Potency [10] | Potency [11] | Potency [18] | Potency [12] | Potency [17] | Potency [19] | Potency [13] | Potency [14]

CCNCCO
inactive: Potency [1] | Potency [2] | Potency [3] | Potency [4] | Potency [15] | Potency [6] | Potency [7] | Potency [8] | Potency [9] | Potency [10] | Potency [11] | Potency [18] | Potency [12] | Potency [17] | Potency [19] | Potency [13] | Potency [14]

CC1=CC(=O)/C(=C(/C)O)C(=O)O1
inactive: Potency [1] | Potency [2] | Potency [3] | Potency [4] | Potency [5] | Potency [15] | Potency [6] | Potency [16] | Potency [9] | Potency [10] | Potency [11] | Potency [18] | Potency [12] | Potency [17]

CC(=O)Nc1ccc(S(=O)(=O)Cl)cc1
inactive: Potency [1] | Potency [2] | Potency [3] | Potency [4] | Potency [15] | Potency [6] | Potency [7] | Potency [8] | Potency [9] | Potency [10] | Potency [11] | Potency [18] | Potency [12] | Potency [17] | Potency [19] | Potency [13] | Potency [14]

Cc1ncc(COP(=O)(O)O)c(C=O)c1O
inactive: Potency [1] | Potency [2] | Potency [3] | Potency [4] | Potency [15] | Potency [6] | Potency [7] | Potency [8] | Potency [9] | Potency [10] | Potency [18] | Potency [12] | Potency [17] | Potency [13] | Potency [14]

O=C(O)C1(C(=O)Nc2ccc(Cl)cc2Cl)CC1
inactive: Potency [1] | Potency [2] | Potency [3] | Potency [4] | Potency [5] | Potency [15] | Potency [6] | Potency [7] | Potency [9] | Potency [10] | Potency [11] | Potency [17] | Potency [13] | Potency [14]
active: Potency [8] 33.4 µM

CCC(=O)C1CC(C(C)C)CC=C1C (configuration not stated)
inactive: Potency [1] | Potency [2] | Potency [3] | Potency [4] | Potency [15] | Potency [7] | Potency [8] | Potency [9] | Potency [10] | Potency [11] | Potency [18] | Potency [12] | Potency [17] | Potency [13] | Potency [14]

CC[C@@]1(c2ccccc2)NC(=O)N(C)C1=O
inactive: Potency [1] | Potency [2] | Potency [3] | Potency [4] | Potency [15] | Potency [6] | Potency [7] | Potency [8] | Potency [9] | Potency [10] | Potency [11] | Potency [18] | Potency [12] | Potency [17] | Potency [19] | Potency [13] | Potency [14]

CCCCN(CCO)CCCC
inactive: Potency [1] | Potency [2] | Potency [3] | Potency [4] | Potency [15] | Potency [6] | Potency [7] | Potency [8] | Potency [9] | Potency [10] | Potency [11] | Potency [18] | Potency [12] | Potency [19] | Potency [13] | Potency [14]

Nc1cccc(O)c1
inactive: Potency [1] | Potency [2] | Potency [3] | Potency [4] | Potency [15] | Potency [6] | Potency [7] | Potency [8] | Potency [9] | Potency [10] | Potency [11] | Potency [18] | Potency [12] | Potency [17] | Potency [19] | Potency [13] | Potency [14]

COc1cc(OC)c2ccc(=O)oc2c1
inactive: Potency [1] | Potency [2] | Potency [3] | Potency [4] | Potency [15] | Potency [6] | Potency [8] | Potency [9] | Potency [11] | Potency [18] | Potency [12] | Potency [13] | Potency [14]
